# Test results as given in article PMC11062922 (Nature Chemical Biology, 2023).
# Read-outs that look alike come from different tables or passages of the source.
# Key:
# Conditions in all cases: read-out: apparent Kd, n = 1
# [1] = system: MAPK10
# [2] = system: PBK
# [3] = system: PDGFRB
# [4] = system: PRKAA1
# [5] = compound concentrations:100 nM and 1000 nM (sheet 'Lestaurtinib' of Supplementary Table 1),run:Lestaurtinib_02487_R1,Plate:MR012
# [6] = compound concentrations:100 nM and 1000 nM (sheet 'Lestaurtinib' of Supplementary Table 1),run:Lestaurtinib_02584_R1,Plate:MR017
# [7] = compound concentrations:100 nM and 1000 nM (sheet 'Lestaurtinib' of Supplementary Table 1),run:Lestaurtinib_02584_R3,Plate:MR017
# [8] = compound concentrations:100 nM and 1000 nM (sheet 'Lestaurtinib' of Supplementary Table 1),run:Lestaurtinib_02601_R1,Plate:MR018
# [9] = compound concentrations:100 nM and 1000 nM (sheet 'Lestaurtinib' of Supplementary Table 1),run:Lestaurtinib_02606_R3,Plate:MR019
# [10] = compound concentrations:100 nM and 1000 nM (sheet 'Lestaurtinib' of Supplementary Table 1),run:Lestaurtinib_02724_R2,Plate:MR021
# [11] = compound concentrations:100 nM and 1000 nM (sheet 'Lestaurtinib' of Supplementary Table 1),run:Lestaurtinib_02741_R2,Plate:MR023
# [12] = compound concentrations:100 nM and 1000 nM (sheet 'Lestaurtinib' of Supplementary Table 1),run:Lestaurtinib_02748_R3,Plate:MR024
# [13] = compound concentrations:100 nM and 1000 nM (sheet 'Lestaurtinib' of Supplementary Table 1),run:Lestaurtinib_02766_R1,Plate:MR027
# [14] = compound concentrations:100 nM and 1000 nM (sheet 'Lestaurtinib' of Supplementary Table 1),run:Lestaurtinib_02795_R3,Plate:MR022
# [15] = compound concentrations:100 nM and 1000 nM (sheet 'Lestaurtinib' of Supplementary Table 1),run:Lestaurtinib_02896_R3,Plate:MR030
# [16] = compound concentrations:100 nM and 1000 nM (sheet 'Lestaurtinib' of Supplementary Table 1),run:Lestaurtinib_03172_R1,Plate:MR031
# [17] = compound concentrations:100 nM and 1000 nM (sheet 'Lestaurtinib' of Supplementary Table 1),run:Lestaurtinib_03172_R2,Plate:MR031
# [18] = compound concentrations:100 nM and 1000 nM (sheet 'Lestaurtinib' of Supplementary Table 1),run:Lestaurtinib_03252_R1,Plate:MR032
# [19] = compound concentrations:100 nM and 1000 nM (sheet 'Lestaurtinib' of Supplementary Table 1),run:Lestaurtinib_03252_R2,Plate:MR032
# [20] = compound concentrations:100 nM and 1000 nM (sheet 'Lestaurtinib' of Supplementary Table 1),run:Lestaurtinib_03260_R2,Plate:MR033
# [21] = compound concentrations:100 nM and 1000 nM (sheet 'Lestaurtinib' of Supplementary Table 1),run:Lestaurtinib_02741_R1,Plate:MR023
# [22] = compound concentrations:100 nM and 1000 nM (sheet 'Lestaurtinib' of Supplementary Table 1),run:Lestaurtinib_02896_R2,Plate:MR030
substance,measurement,setting,value
Lestaurtinib,potency estimated from few doses,"[1]; compound concentrations:100 nM and 1000 nM (sheet 'Lestaurtinib' of Supplementary Table 1),run:Lestaurtinib_02482_R1,Plate:MR011",469 nM
same,potency estimated from few doses,"[1]; compound concentrations:100 nM and 1000 nM (sheet 'Lestaurtinib' of Supplementary Table 1),run:Lestaurtinib_02482_R2,Plate:MR011",898 nM
same,potency estimated from few doses,"[1]; compound concentrations:100 nM and 1000 nM (sheet 'Lestaurtinib' of Supplementary Table 1),run:Lestaurtinib_02482_R3,Plate:MR011",612 nM
same,potency estimated from few doses,[1]; [5],798 nM
same,potency estimated from few doses,"[1]; compound concentrations:100 nM and 1000 nM (sheet 'Lestaurtinib' of Supplementary Table 1),run:Lestaurtinib_02487_R2,Plate:MR012",744 nM
same,potency estimated from few doses,"[1]; compound concentrations:100 nM and 1000 nM (sheet 'Lestaurtinib' of Supplementary Table 1),run:Lestaurtinib_02566_R1,Plate:MR014",712 nM
same,potency estimated from few doses,"[1]; compound concentrations:100 nM and 1000 nM (sheet 'Lestaurtinib' of Supplementary Table 1),run:Lestaurtinib_02572_R1,Plate:MR015",896 nM
same,potency estimated from few doses,"[1]; compound concentrations:100 nM and 1000 nM (sheet 'Lestaurtinib' of Supplementary Table 1),run:Lestaurtinib_02577_R2,Plate:MR016",636 nM
same,potency estimated from few doses,"[1]; compound concentrations:100 nM and 1000 nM (sheet 'Lestaurtinib' of Supplementary Table 1),run:Lestaurtinib_02577_R3,Plate:MR016",743 nM
same,potency estimated from few doses,[1]; [6],744 nM
same,potency estimated from few doses,[1]; [7],692 nM
same,potency estimated from few doses,[1]; [8],819 nM
same,potency estimated from few doses,[1]; [9],845 nM
same,potency estimated from few doses,"[1]; compound concentrations:100 nM and 1000 nM (sheet 'Lestaurtinib' of Supplementary Table 1),run:Lestaurtinib_02624_R1,Plate:MR020",802 nM
same,potency estimated from few doses,"[1]; compound concentrations:100 nM and 1000 nM (sheet 'Lestaurtinib' of Supplementary Table 1),run:Lestaurtinib_02624_R2,Plate:MR020",1320 nM
same,potency estimated from few doses,"[1]; compound concentrations:100 nM and 1000 nM (sheet 'Lestaurtinib' of Supplementary Table 1),run:Lestaurtinib_02624_R3,Plate:MR020",818 nM
same,potency estimated from few doses,"[1]; compound concentrations:100 nM and 1000 nM (sheet 'Lestaurtinib' of Supplementary Table 1),run:Lestaurtinib_02724_R1,Plate:MR021",870 nM
same,potency estimated from few doses,[1]; [10],518 nM
same,potency estimated from few doses,"[1]; compound concentrations:100 nM and 1000 nM (sheet 'Lestaurtinib' of Supplementary Table 1),run:Lestaurtinib_02724_R3,Plate:MR021",573 nM
same,potency estimated from few doses,[1]; [11],929 nM
same,potency estimated from few doses,"[1]; compound concentrations:100 nM and 1000 nM (sheet 'Lestaurtinib' of Supplementary Table 1),run:Lestaurtinib_02748_R1,Plate:MR024",747 nM
same,potency estimated from few doses,"[1]; compound concentrations:100 nM and 1000 nM (sheet 'Lestaurtinib' of Supplementary Table 1),run:Lestaurtinib_02748_R2,Plate:MR024",824 nM
same,potency estimated from few doses,[1]; [12],1610 nM
same,potency estimated from few doses,"[1]; compound concentrations:100 nM and 1000 nM (sheet 'Lestaurtinib' of Supplementary Table 1),run:Lestaurtinib_02765_R1,Plate:MR026",795 nM
same,potency estimated from few doses,"[1]; compound concentrations:100 nM and 1000 nM (sheet 'Lestaurtinib' of Supplementary Table 1),run:Lestaurtinib_02765_R3,Plate:MR026",501 nM
same,potency estimated from few doses,[1]; [13],1530 nM
same,potency estimated from few doses,[1]; [14],886 nM
same,potency estimated from few doses,"[1]; compound concentrations:100 nM and 1000 nM (sheet 'Lestaurtinib' of Supplementary Table 1),run:Lestaurtinib_02802_R2,Plate:MR029",1410 nM
same,potency estimated from few doses,"[1]; compound concentrations:100 nM and 1000 nM (sheet 'Lestaurtinib' of Supplementary Table 1),run:Lestaurtinib_02896_R1,Plate:MR030",532 nM
same,potency estimated from few doses,[1]; [15],592 nM
same,potency estimated from few doses,[1]; [16],784 nM
same,potency estimated from few doses,[1]; [17],591 nM
same,potency estimated from few doses,[1]; [18],932 nM
same,potency estimated from few doses,[1]; [19],717 nM
same,potency estimated from few doses,[1]; [20],671 nM
same,potency estimated from few doses,"[2]; compound concentrations:100 nM and 1000 nM (sheet 'Lestaurtinib' of Supplementary Table 1),run:Lestaurtinib_02364_R3,Plate:MR002",2310 nM
same,potency estimated from few doses,"[2]; compound concentrations:100 nM and 1000 nM (sheet 'Lestaurtinib' of Supplementary Table 1),run:Lestaurtinib_02381_R2,Plate:MR004",1820 nM
same,potency estimated from few doses,"[2]; compound concentrations:100 nM and 1000 nM (sheet 'Lestaurtinib' of Supplementary Table 1),run:Lestaurtinib_02606_R1,Plate:MR019",1970 nM
same,potency estimated from few doses,[2]; [9],2120 nM
same,potency estimated from few doses,[2]; [21],1530 nM
same,potency estimated from few doses,[2]; [12],1440 nM
same,potency estimated from few doses,[2]; [13],1690 nM
same,potency estimated from few doses,"[2]; compound concentrations:100 nM and 1000 nM (sheet 'Lestaurtinib' of Supplementary Table 1),run:Lestaurtinib_02766_R3,Plate:MR027",1760 nM
same,potency estimated from few doses,[2]; [22],1580 nM
same,potency estimated from few doses,[2]; [15],1970 nM
same,potency estimated from few doses,[2]; [16],1810 nM
same,potency estimated from few doses,"[2]; compound concentrations:100 nM and 1000 nM (sheet 'Lestaurtinib' of Supplementary Table 1),run:Lestaurtinib_03172_R3,Plate:MR031",1840 nM
same,potency estimated from few doses,"[3]; compound concentrations:100 nM and 1000 nM (sheet 'Lestaurtinib' of Supplementary Table 1),run:Lestaurtinib_02364_R1,Plate:MR002",2200 nM
same,potency estimated from few doses,"[3]; compound concentrations:100 nM and 1000 nM (sheet 'Lestaurtinib' of Supplementary Table 1),run:Lestaurtinib_02381_R1,Plate:MR004",1570 nM
same,potency estimated from few doses,"[3]; compound concentrations:100 nM and 1000 nM (sheet 'Lestaurtinib' of Supplementary Table 1),run:Lestaurtinib_02407_R3,Plate:MR005",428 nM
same,potency estimated from few doses,"[3]; compound concentrations:100 nM and 1000 nM (sheet 'Lestaurtinib' of Supplementary Table 1),run:Lestaurtinib_02437_R2,Plate:MR007",717 nM
same,potency estimated from few doses,"[3]; compound concentrations:100 nM and 1000 nM (sheet 'Lestaurtinib' of Supplementary Table 1),run:Lestaurtinib_02437_R3,Plate:MR007",1300 nM
same,potency estimated from few doses,"[3]; compound concentrations:100 nM and 1000 nM (sheet 'Lestaurtinib' of Supplementary Table 1),run:Lestaurtinib_02438_R2,Plate:MR008",2020 nM
same,potency estimated from few doses,"[3]; compound concentrations:100 nM and 1000 nM (sheet 'Lestaurtinib' of Supplementary Table 1),run:Lestaurtinib_02438_R3,Plate:MR008",1360 nM
same,potency estimated from few doses,"[3]; compound concentrations:100 nM and 1000 nM (sheet 'Lestaurtinib' of Supplementary Table 1),run:Lestaurtinib_02443_R1,Plate:MR009",1570 nM
same,potency estimated from few doses,"[3]; compound concentrations:100 nM and 1000 nM (sheet 'Lestaurtinib' of Supplementary Table 1),run:Lestaurtinib_02443_R3,Plate:MR009",279 nM
same,potency estimated from few doses,"[3]; compound concentrations:100 nM and 1000 nM (sheet 'Lestaurtinib' of Supplementary Table 1),run:Lestaurtinib_02473_R1,Plate:MR010",982 nM
same,potency estimated from few doses,[3]; [5],998 nM
same,potency estimated from few doses,"[3]; compound concentrations:100 nM and 1000 nM (sheet 'Lestaurtinib' of Supplementary Table 1),run:Lestaurtinib_02496_R1,Plate:MR013",1610 nM
same,potency estimated from few doses,"[3]; compound concentrations:100 nM and 1000 nM (sheet 'Lestaurtinib' of Supplementary Table 1),run:Lestaurtinib_02496_R3,Plate:MR013",1530 nM
same,potency estimated from few doses,"[3]; compound concentrations:100 nM and 1000 nM (sheet 'Lestaurtinib' of Supplementary Table 1),run:Lestaurtinib_02566_R2,Plate:MR014",1700 nM
same,potency estimated from few doses,"[3]; compound concentrations:100 nM and 1000 nM (sheet 'Lestaurtinib' of Supplementary Table 1),run:Lestaurtinib_02566_R3,Plate:MR014",1620 nM
same,potency estimated from few doses,"[3]; compound concentrations:100 nM and 1000 nM (sheet 'Lestaurtinib' of Supplementary Table 1),run:Lestaurtinib_02577_R1,Plate:MR016",1800 nM
same,potency estimated from few doses,[3]; [6],1790 nM
same,potency estimated from few doses,"[3]; compound concentrations:100 nM and 1000 nM (sheet 'Lestaurtinib' of Supplementary Table 1),run:Lestaurtinib_02584_R2,Plate:MR017",1590 nM
same,potency estimated from few doses,[3]; [7],1990 nM
same,potency estimated from few doses,[3]; [8],1820 nM
same,potency estimated from few doses,"[3]; compound concentrations:100 nM and 1000 nM (sheet 'Lestaurtinib' of Supplementary Table 1),run:Lestaurtinib_02601_R2,Plate:MR018",1400 nM
same,potency estimated from few doses,"[3]; compound concentrations:100 nM and 1000 nM (sheet 'Lestaurtinib' of Supplementary Table 1),run:Lestaurtinib_02601_R3,Plate:MR018",1970 nM
same,potency estimated from few doses,[3]; [10],749 nM
same,potency estimated from few doses,[3]; [21],1370 nM
same,potency estimated from few doses,[3]; [11],1340 nM
same,potency estimated from few doses,"[3]; compound concentrations:100 nM and 1000 nM (sheet 'Lestaurtinib' of Supplementary Table 1),run:Lestaurtinib_02741_R3,Plate:MR023",1830 nM
same,potency estimated from few doses,"[3]; compound concentrations:100 nM and 1000 nM (sheet 'Lestaurtinib' of Supplementary Table 1),run:Lestaurtinib_02768_R3,Plate:MR028",1580 nM
same,potency estimated from few doses,"[3]; compound concentrations:100 nM and 1000 nM (sheet 'Lestaurtinib' of Supplementary Table 1),run:Lestaurtinib_02795_R1,Plate:MR022",1320 nM
same,potency estimated from few doses,[3]; [14],1600 nM
same,potency estimated from few doses,"[3]; compound concentrations:100 nM and 1000 nM (sheet 'Lestaurtinib' of Supplementary Table 1),run:Lestaurtinib_02802_R1,Plate:MR029",1590 nM
same,potency estimated from few doses,"[3]; compound concentrations:100 nM and 1000 nM (sheet 'Lestaurtinib' of Supplementary Table 1),run:Lestaurtinib_02802_R3,Plate:MR029",1930 nM
same,potency estimated from few doses,[3]; [22],849 nM
same,potency estimated from few doses,[3]; [15],573 nM
same,potency estimated from few doses,[3]; [16],1130 nM
same,potency estimated from few doses,[3]; [17],754 nM
same,potency estimated from few doses,[3]; [18],1320 nM
same,potency estimated from few doses,[3]; [19],970 nM
same,potency estimated from few doses,"[3]; compound concentrations:100 nM and 1000 nM (sheet 'Lestaurtinib' of Supplementary Table 1),run:Lestaurtinib_03260_R1,Plate:MR033",1570 nM
same,potency estimated from few doses,[3]; [20],1930 nM
same,potency estimated from few doses,"[4]; compound concentrations:100 nM and 1000 nM (sheet 'Lestaurtinib' of Supplementary Table 1),run:Lestaurtinib_02339_R2,Plate:MR001",860 nM
same,potency estimated from few doses,"[4]; compound concentrations:100 nM and 1000 nM (sheet 'Lestaurtinib' of Supplementary Table 1),run:Lestaurtinib_02339_R3,Plate:MR001",1330 nM
same,potency estimated from few doses,"[4]; compound concentrations:100 nM and 1000 nM (sheet 'Lestaurtinib' of Supplementary Table 1),run:Lestaurtinib_02364_R2,Plate:MR002",936 nM
